According to the supplement of paper PMC10849652:
Of roughly 8,800 targets only a part is listed; those with a hit were picked by preference. About 0.5% of all pairs of compound and target were hits.

Columns and labels:
Assay in all cases: log2 fold change, soluble protein after heating vs DMSO (PISA); higher = thermal stabilisation; K562 lysate, 10 uM; active = over 0.2 and 3.5 SD of the protein, either way, in both replicates (recomputed)
ibrutinib = compound: C=CC(=O)N1CCC[C@@H](n2nc(-c3ccc(Oc4ccccc4)cc3)c3c(N)ncnc32)C1 [ibrutinib]
Summary of the method: (§1)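 Soluble protein was defined as the supernatant remaining after 21,000xg for 90 min, following pooling of heated aliquots and adjustment to 0.5% NP-40 at 4°C. Before that, crude K562 extract at 1 mg/mL protein in PBS pH 7.4 with 1 mM MgCl2 was treated with 10 μM compound for 30 min and heated for 3 min across 48°C-58°C. Quantification used TMTpro 16plex LC-MS/MS with channel sums equalised, and values are log-two fold changes in thermal stability relative to solvent controls from duplicates.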

[1] = compound: CC(=O)c1cnc2ccc(-c3cc(Cl)c(O)c(Cl)c3)nc2c1N[C@H]1CC[C@H](CN(C)C)CC1
Summary of the method: as §1

ralimetinib = compound: CC(C)(C)Cn1c(N)nc2ccc(-c3[nH]c(C(C)(C)C)nc3-c3ccc(F)cc3)nc21 [ralimetinib]
Summary of the method: as §1

[2] = compound: CC(C)(O)CC(=O)NCCn1ccc2ncnc(Nc3ccc(Oc4cccc(C(F)(F)F)c4)c(Cl)c3)c21
Summary of the method: as §1

[3] = compound: CC(C)C1=C2N=C(C=C(N2N=C1)NCC3=CC=CC=C3)NCCCCCCN
Summary of the method: as §1

[4] = compound: CC1=C(C(CC(=O)N1)C2=CC=C(C=C2)C(F)(F)F)C(=O)NC3=C(C=C4C(=C3)C=NN4)F
Summary of the method: as §1

[5] = compound: CC1=C(C2=C(C=C1)C(=O)C3=CC=CC=C3N2CCCN)C
Summary of the method: as §1

[6] = compound: CC1=C(C=C(C=C1)NC(=O)C2=CC(=CC=C2)C(C)(C)C#N)NC3=CC4=C(C=C3)N=CN(C4=O)C
Summary of the method: as §1

[7] = compound: CC1=C(C=C(C=C1)NC(=O)C2=CC(=CC=C2)N(C)C)NC(=O)C3=CC=C(C=C3)O
Summary of the method: as §1

[8] = compound: CC1=CC=C(C=C1)SC2=C3C=C(SC3=CN=C2)C(=O)N
Summary of the method: as §1

vemurafenib = compound: CCCS(=O)(=O)Nc1ccc(F)c(C(=O)c2c[nH]c3ncc(-c4ccc(Cl)cc4)cc23)c1F [vemurafenib]
Summary of the method: as §1

[9] = compound: CCCS(=O)(=O)Nc1ccc(F)c(C(=O)c2c[nH]c3ncc(Cl)cc23)c1F
Summary of the method: as §1

barasertib = compound: CCN(CCCOc1ccc2c(Nc3cc(CC(=O)Nc4cccc(F)c4)[nH]n3)ncnc2c1)CCOP(=O)(O)O [barasertib]
Summary of the method: as §1

[10] = compound: CC[C@@H]1C(=O)N(C)c2cnc(Nc3ccc(C(=O)NC4CCN(C)CC4)cc3OC)nc2N1C1CCCC1
Summary of the method: as §1

volasertib = compound: CC[C@@H]1C(=O)N(C)c2cnc(Nc3ccc(C(=O)N[C@H]4CC[C@H](N5CCN(CC6CC6)CC5)CC4)cc3OC)nc2N1C(C)C [volasertib]
Summary of the method: as §1

[11] = compound: CCn1c(C(=O)N(C2CC2)C2CC2)cc2c3c(ncn3C)c(Nc3cc(C)n(C)n3)nc21
Summary of the method: as §1

[12] = compound: CCn1cc(-c2ccnc3[nH]c(-c4cccc(CN(C)C)c4)cc23)c(-c2ccc(NC(=O)N(C)C)cc2)n1
Summary of the method: as §1

[13] = compound: CN1CCC(CNc2ccc3ncc(-c4cccc(OC(F)(F)F)c4)n3n2)CC1
Summary of the method: as §1

saracatinib = compound: CN1CCN(CCOc2cc(OC3CCOCC3)c3c(Nc4c(Cl)ccc5c4OCO5)ncnc3c2)CC1 [saracatinib]
Summary of the method: as §1

sotrastaurin = compound: CN1CCN(c2nc(C3=C(c4c[nH]c5ccccc45)C(=O)NC3=O)c3ccccc3n2)CC1 [sotrastaurin]
Summary of the method: as §1

Measured: log2 fold change

AHCYL1 (UniProt O43865)
inactive: ibrutinib 0.014 | [1] -0.02 | ralimetinib -0.004 | [2] 0.022 | [3] 0.003 | [4] 0.016 | [5] -0.065 | [6] -0.028 | [7] 0.009 | [8] 0.021 | vemurafenib 0.018 | [9] 0.021 | barasertib -0.001 | [10] 0.001 | volasertib -0.073 | [11] -0.021 | [12] -0.055 | [13] -0.012 | saracatinib -0.021 | sotrastaurin 0.006

ALG13 (UniProt Q9NP73)
Chain of UniProt Q9NP73 (Q9NP73 whole entry, looked up): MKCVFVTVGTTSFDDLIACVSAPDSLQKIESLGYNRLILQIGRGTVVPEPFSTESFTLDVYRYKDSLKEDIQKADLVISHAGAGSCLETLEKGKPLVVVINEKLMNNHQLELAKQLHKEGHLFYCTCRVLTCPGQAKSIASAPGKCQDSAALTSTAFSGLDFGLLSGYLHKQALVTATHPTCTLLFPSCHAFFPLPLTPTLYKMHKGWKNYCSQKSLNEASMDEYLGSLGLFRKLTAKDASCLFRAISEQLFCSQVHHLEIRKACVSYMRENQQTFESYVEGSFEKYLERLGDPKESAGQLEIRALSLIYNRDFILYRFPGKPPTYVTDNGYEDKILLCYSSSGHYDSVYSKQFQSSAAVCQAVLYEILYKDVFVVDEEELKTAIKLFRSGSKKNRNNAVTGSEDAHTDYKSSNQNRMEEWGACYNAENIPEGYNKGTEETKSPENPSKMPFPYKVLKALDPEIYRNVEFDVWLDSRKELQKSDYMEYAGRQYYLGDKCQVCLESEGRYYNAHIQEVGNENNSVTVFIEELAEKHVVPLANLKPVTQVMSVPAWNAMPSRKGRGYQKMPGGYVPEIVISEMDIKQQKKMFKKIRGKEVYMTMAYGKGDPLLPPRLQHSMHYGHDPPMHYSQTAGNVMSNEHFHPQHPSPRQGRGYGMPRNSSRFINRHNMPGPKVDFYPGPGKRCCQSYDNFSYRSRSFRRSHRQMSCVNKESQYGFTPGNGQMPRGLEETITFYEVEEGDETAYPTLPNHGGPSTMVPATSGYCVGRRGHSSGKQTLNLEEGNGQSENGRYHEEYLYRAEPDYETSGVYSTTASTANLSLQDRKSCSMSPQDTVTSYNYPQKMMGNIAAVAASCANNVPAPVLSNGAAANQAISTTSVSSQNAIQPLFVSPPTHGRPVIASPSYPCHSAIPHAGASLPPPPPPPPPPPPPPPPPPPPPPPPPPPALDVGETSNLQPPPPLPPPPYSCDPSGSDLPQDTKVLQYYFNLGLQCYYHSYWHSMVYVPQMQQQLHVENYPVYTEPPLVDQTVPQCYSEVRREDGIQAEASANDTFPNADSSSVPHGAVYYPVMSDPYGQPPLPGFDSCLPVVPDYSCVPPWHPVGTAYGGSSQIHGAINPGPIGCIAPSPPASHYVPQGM
inactive: ibrutinib 0.118 | [1] 0.037 | ralimetinib 0.008 | [2] 0.026 | [3] 0.022 | [4] 0.065 | [5] -0.025 | [6] 0.063 | [7] 0.012 | [8] -0.001 | vemurafenib 0.014 | [9] 0.015 | barasertib 0.054 | [10] 0.041 | volasertib -0.041 | [11] -0.016 | [12] -0.14 | [13] 0.086 | saracatinib 0.023 | sotrastaurin 0.017

ACAA1 (UniProt P09110)
inactive: ibrutinib 0.046 | [1] -0.012 | ralimetinib -0.054 | [2] -0.003 | [3] 0 | [4] -0.02 | [5] -0.016 | [6] 0.044 | [7] 0.001 | [8] -0.007 | vemurafenib 0.034 | [9] 0.033 | barasertib -0.027 | [10] 0.006 | volasertib 0.036 | [11] 0.001 | [12] -0.049 | [13] 0.039 | saracatinib 0.002 | sotrastaurin -0.004

ARHGAP6 (UniProt O43182)
Chain of UniProt O43182 (O43182 whole entry, looked up): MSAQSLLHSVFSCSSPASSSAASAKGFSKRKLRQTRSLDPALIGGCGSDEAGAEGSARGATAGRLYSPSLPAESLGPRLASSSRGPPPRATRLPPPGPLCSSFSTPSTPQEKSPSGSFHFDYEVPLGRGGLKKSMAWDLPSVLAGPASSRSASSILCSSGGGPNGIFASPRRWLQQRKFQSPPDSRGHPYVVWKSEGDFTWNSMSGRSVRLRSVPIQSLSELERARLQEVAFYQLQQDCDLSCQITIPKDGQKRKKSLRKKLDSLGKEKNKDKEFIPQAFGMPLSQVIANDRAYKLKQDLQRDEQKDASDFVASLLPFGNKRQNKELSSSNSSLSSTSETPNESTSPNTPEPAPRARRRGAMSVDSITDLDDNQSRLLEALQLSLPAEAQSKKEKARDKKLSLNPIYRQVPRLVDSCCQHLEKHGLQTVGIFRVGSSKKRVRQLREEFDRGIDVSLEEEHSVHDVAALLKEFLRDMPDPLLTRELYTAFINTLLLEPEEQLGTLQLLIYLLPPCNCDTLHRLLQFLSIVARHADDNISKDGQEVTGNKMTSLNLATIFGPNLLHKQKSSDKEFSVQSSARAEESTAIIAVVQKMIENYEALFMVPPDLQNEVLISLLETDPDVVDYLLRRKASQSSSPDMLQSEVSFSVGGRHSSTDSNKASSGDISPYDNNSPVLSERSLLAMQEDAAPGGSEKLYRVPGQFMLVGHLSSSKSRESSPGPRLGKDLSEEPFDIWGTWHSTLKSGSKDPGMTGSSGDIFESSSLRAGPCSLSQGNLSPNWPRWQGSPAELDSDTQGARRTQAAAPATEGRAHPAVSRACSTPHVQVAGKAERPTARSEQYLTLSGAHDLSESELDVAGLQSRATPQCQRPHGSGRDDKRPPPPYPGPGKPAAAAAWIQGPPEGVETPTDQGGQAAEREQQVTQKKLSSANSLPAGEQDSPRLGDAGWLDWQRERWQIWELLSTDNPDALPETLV
inactive: ibrutinib 0.081 | [1] -0.008 | ralimetinib -0.018 | [2] -0.038 | [3] -0.017 | [4] 0.101 | [5] -0.007 | [6] 0.002 | [7] 0.01 | [8] -0.018 | vemurafenib 0.074 | [9] 0.038 | barasertib 0.116 | [10] -0.038 | volasertib -0.107 | [11] -0.014 | [12] 0.072 | [13] -0.139 | saracatinib 0.031 | sotrastaurin -0.049

ALDH18A1 (UniProt P54886)
Chain of UniProt P54886 (P54886 whole entry, looked up): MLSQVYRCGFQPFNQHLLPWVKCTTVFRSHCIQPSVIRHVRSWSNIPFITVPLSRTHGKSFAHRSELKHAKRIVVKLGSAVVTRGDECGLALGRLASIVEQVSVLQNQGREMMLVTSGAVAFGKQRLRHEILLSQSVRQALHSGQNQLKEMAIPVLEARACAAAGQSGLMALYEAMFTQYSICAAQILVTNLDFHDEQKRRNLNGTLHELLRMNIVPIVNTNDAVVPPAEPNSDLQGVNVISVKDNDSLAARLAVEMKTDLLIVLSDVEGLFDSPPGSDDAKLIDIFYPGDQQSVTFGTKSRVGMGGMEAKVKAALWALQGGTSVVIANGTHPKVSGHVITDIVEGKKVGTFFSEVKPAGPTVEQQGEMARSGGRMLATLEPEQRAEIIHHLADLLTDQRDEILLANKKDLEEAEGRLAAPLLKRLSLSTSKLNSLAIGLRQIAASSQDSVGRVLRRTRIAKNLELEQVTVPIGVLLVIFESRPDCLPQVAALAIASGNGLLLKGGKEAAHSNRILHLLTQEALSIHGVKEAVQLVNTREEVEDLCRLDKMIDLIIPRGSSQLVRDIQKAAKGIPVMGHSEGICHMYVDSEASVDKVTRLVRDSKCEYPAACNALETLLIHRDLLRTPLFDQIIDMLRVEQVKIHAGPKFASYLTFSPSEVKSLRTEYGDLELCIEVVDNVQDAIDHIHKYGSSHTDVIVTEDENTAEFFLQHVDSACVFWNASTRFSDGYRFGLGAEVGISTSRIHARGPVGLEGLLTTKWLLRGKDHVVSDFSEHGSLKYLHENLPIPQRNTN
inactive: ibrutinib 0.006 | [1] 0.007 | ralimetinib 0.021 | [2] -0.015 | [3] -0.001 | [4] -0.02 | [5] 0.001 | [6] 0.022 | [7] 0.016 | [8] -0.018 | vemurafenib 0.052 | [9] -0.006 | barasertib 0.033 | [10] -0.054 | volasertib -0.033 | [11] 0.036 | [12] 0.009 | [13] -0.005 | saracatinib 0.003 | sotrastaurin 0.014

ASB6 (UniProt Q9NWX5)
Chain of UniProt Q9NWX5 (Q9NWX5 whole entry, looked up): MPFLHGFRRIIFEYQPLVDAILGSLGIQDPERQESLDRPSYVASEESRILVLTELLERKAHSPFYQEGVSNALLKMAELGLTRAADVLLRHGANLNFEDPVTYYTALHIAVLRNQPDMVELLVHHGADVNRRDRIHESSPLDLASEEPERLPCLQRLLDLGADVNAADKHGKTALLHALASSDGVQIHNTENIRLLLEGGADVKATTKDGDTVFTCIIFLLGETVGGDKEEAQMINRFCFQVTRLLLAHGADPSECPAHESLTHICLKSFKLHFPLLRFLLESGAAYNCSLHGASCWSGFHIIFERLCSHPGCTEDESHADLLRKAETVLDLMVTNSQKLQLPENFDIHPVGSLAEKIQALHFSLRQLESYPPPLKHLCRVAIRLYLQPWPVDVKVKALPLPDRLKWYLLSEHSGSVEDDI
inactive: ibrutinib -0.04 | [1] -0.087 | ralimetinib 0.027 | [2] -0.013 | [3] 0.001 | [4] -0.13 | [5] -0.007 | [6] 0.055 | [7] -0.052 | [8] 0.01 | vemurafenib -0.249 | [9] -0.039 | barasertib 0.109 | volasertib -0.026 | [11] -0.002 | [12] 0.182 | [13] 0.075 | saracatinib -0.05 | sotrastaurin -0.01
active: [10] 0.651

AKR1C2 (UniProt P52895)
Chain of UniProt P52895 (P52895 whole entry, looked up): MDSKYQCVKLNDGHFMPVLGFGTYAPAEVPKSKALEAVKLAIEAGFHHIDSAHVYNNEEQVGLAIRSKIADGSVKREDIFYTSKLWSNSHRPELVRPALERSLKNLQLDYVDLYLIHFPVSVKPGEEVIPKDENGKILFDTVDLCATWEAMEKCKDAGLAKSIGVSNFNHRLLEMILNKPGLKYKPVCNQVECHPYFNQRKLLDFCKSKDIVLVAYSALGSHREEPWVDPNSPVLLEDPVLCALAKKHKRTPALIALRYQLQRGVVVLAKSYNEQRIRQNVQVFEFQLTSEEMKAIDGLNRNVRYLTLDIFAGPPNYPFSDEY
inactive: ibrutinib 0.031 | [1] 0.021 | ralimetinib -0.043 | [2] -0.035 | [3] 0.025 | [4] -0.025 | [5] 0.038 | [6] -0.013 | [7] 0.018 | [8] 0.019 | vemurafenib 0.001 | [9] 0.018 | barasertib -0.008 | [10] 0.008 | volasertib -0.018 | [11] -0.043 | [13] 0.148 | saracatinib 0.062 | sotrastaurin 0.006
active: [12] -0.369

ARL8A (UniProt Q96BM9)
inactive: ibrutinib -0.141 | [1] 0.119 | ralimetinib -0.101 | [2] -0.102 | [3] 0.11 | [4] 0.135 | [5] -0.049 | [6] -0.143 | [7] -0.022 | [8] 0 | vemurafenib -0.029 | [9] -0.26 | barasertib -0.026 | [10] -0.001 | volasertib -0.037 | [11] -0.03 | [13] -0.199 | saracatinib 0.03 | sotrastaurin 0.022
active: [12] 0.558

AK2 (UniProt P54819)
inactive: ibrutinib 0.054 | [1] -0.022 | ralimetinib -0.013 | [2] 0.027 | [3] 0.018 | [4] -0.018 | [5] 0.003 | [6] -0.018 | [7] -0.031 | [8] -0.024 | vemurafenib 0.014 | [9] 0.062 | barasertib -0.013 | [10] 0.029 | volasertib 0.013 | [11] -0.009 | [12] 0.119 | [13] -0.008 | saracatinib -0.015 | sotrastaurin -0.038

ANKRD54 (UniProt Q6NXT1)
Chain of UniProt Q6NXT1 (Q6NXT1 whole entry, looked up): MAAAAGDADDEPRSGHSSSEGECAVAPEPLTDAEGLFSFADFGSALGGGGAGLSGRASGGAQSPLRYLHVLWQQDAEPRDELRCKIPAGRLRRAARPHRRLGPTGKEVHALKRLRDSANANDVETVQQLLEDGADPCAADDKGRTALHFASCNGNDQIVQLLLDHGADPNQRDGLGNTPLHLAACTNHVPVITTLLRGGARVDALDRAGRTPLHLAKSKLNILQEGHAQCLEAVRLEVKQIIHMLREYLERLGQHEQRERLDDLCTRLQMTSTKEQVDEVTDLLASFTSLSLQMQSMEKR
inactive: ibrutinib -0.054 | [1] -0.002 | ralimetinib 0.063 | [2] -0.006 | [3] 0.044 | [4] 0.003 | [5] 0.001 | [6] -0.006 | [7] 0.01 | [8] -0.023 | vemurafenib -0.031 | [9] 0.053 | barasertib -0.026 | [10] 0.021 | volasertib 0.006 | [11] -0.005 | [12] 0.004 | [13] 0.011 | saracatinib -0.004 | sotrastaurin 0.001

ABHD12 isoform 2 (UniProt Q8N2K0)
inactive: ibrutinib -0.039 | [1] -0.03 | ralimetinib 0.043 | [2] -0.014 | [3] 0.05 | [4] 0.052 | [5] 0.021 | [6] 0.022 | [7] -0.05 | [8] 0.033 | vemurafenib -0.049 | [9] 0.077 | barasertib -0.015 | [10] 0.034 | volasertib 0.006 | [11] -0.055 | [12] 0.119 | [13] -0.111 | saracatinib -0.039 | sotrastaurin 0.018

ACOX1 isoform 2 (UniProt Q15067)
inactive: ibrutinib 0.036 | [1] 0.052 | ralimetinib 0.098 | [2] -0.044 | [3] -0.013 | [4] -0.016 | [5] -0.043 | [6] 0.001 | [7] -0.026 | [8] -0.024 | vemurafenib 0.017 | [9] 0.003 | barasertib -0.029 | [10] 0.015 | volasertib 0.053 | [11] -0.026 | [12] -0.038 | [13] 0.1 | saracatinib -0.014 | sotrastaurin 0.004

ALDH2 (UniProt P05091)
Chain of UniProt P05091 (P05091 whole entry, looked up): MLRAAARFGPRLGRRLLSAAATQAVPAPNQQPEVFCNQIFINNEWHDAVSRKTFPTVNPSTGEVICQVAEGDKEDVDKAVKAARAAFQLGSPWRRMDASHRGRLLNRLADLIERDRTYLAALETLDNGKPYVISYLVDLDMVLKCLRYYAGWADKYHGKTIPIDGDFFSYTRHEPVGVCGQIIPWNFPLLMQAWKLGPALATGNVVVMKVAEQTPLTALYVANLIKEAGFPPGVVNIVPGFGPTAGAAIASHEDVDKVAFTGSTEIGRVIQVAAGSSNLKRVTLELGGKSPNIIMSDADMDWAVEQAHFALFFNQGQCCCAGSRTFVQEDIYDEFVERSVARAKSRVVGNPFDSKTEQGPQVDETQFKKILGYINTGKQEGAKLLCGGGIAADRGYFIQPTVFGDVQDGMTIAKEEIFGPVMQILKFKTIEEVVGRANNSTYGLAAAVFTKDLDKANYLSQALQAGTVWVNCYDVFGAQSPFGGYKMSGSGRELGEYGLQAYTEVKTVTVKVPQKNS
inactive: ibrutinib -0.001 | [1] 0.081 | ralimetinib 0.002 | [2] -0.012 | [3] 0.199 | [4] -0.013 | [5] 0.014 | [6] -0.081 | [7] 0 | [8] 0.01 | vemurafenib -0.083 | [9] 0.011 | barasertib -0.012 | [10] -0.012 | volasertib -0.017 | [11] -0.011 | [12] 0.007 | [13] -0.009 | saracatinib 0.012 | sotrastaurin 0

ACBD6 (UniProt Q9BR61)
Chain of UniProt Q9BR61 (Q9BR61 whole entry, looked up): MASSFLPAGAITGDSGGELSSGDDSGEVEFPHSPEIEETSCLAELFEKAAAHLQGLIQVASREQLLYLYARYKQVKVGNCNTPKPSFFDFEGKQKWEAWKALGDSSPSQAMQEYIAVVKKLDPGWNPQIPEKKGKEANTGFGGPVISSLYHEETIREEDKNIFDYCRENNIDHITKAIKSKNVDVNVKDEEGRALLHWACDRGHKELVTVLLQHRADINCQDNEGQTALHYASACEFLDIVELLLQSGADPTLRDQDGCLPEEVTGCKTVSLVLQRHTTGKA
inactive: ibrutinib 0.007 | [1] 0.038 | ralimetinib 0.012 | [2] -0.039 | [3] 0.002 | [4] 0.034 | [5] 0.001 | [6] 0.062 | [7] 0.027 | [8] -0.057 | vemurafenib 0.028 | [9] 0.035 | barasertib -0.006 | [10] -0.025 | volasertib -0.082 | [11] 0.013 | [12] -0.009 | [13] 0.006 | saracatinib -0.015 | sotrastaurin 0.014

ARGLU1 (UniProt Q9NWB6)
Chain of UniProt Q9NWB6 (Q9NWB6 whole entry, looked up): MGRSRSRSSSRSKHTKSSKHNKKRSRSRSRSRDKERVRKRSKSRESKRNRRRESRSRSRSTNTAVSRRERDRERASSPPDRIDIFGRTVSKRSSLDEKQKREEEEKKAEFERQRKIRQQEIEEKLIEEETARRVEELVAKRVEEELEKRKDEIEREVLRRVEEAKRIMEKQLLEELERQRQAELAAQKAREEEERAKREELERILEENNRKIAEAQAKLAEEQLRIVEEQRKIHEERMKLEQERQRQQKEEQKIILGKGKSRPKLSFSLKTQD
inactive: ibrutinib 0.027 | [1] -0.034 | ralimetinib -0.027 | [2] 0.015 | [3] 0.005 | [4] -0.008 | [5] 0.026 | [6] -0.027 | [7] -0.022 | [8] 0.019 | vemurafenib -0.013 | [9] 0.027 | barasertib -0.043 | [10] 0.001 | volasertib 0.027 | [11] -0.035 | [12] 0.073 | [13] -0.02 | saracatinib 0.047 | sotrastaurin -0.019

ARAP1 (UniProt Q96P48)
inactive: ibrutinib -0.01 | [1] 0.002 | ralimetinib 0.016 | [2] 0.028 | [3] 0.003 | [4] 0.02 | [5] -0.01 | [6] 0.005 | [7] 0.057 | [8] 0.006 | vemurafenib -0.014 | [9] 0.006 | barasertib 0.013 | [10] -0.034 | volasertib -0.085 | [11] 0.029 | [12] -0.076 | [13] 0.015 | saracatinib -0.001 | sotrastaurin 0.006
